Drawing on PMC12136788, this text covers binding signal for 22 molecules.

Changes are numbered by the printed parent chain. Over roughly 5,800 sequences, “enrichment r” has its median near 0.54; the highest 2% begin near 16. The list comes from a sample in which the highest values are over-represented; it also holds similar and randomly drawn sequences.

The labels stand for the following.
B1: ENSG00000079335:stop:overlap|stop_codon|ENSG00000079335|stop_codon|NA|stop_codon (ssRNA)
RNA: GGGAGUUCUACAGUCCGACGAUCUUGGUGGAAAUCUUUCAAAAACACAAAACAUGGAACGAUUUGGAGAGGUAAGUUUUCCCUAGGAGAUUCUAUCUUCUUAAAACUGAUGUUCUGCAUUUGUUUCUCAGUUGGACCUAUAUACAACAGAGGAUUGAGCAUCA
B2: chr9:34635388:34635489:-|3pUTR|ENSG00000147955|msi1|FALSE|unique (ssRNA)
RNA: GGGAGUUCUACAGUCCGACGAUCGGGAUAUCCAUGCUUAUGUAUCCAAACACAGAGACCCAUGGGAACAAAUGAGACACAUAUAGAUACUGAGACCUGUGUGUACAGUAGGACCAUGCACUCACACCCAUCUGGAGAGGGAGCCAACAGAGGAUUGAGCAUCA
B3: chr12:54350855:54350965:+|3pUTR|ENSG00000111481|msi1|FALSE|unique (ssRNA)
RNA: GGGAGUUCUACAGUCCGACGAUCUUGCCCUGACAUUUUUGUAAAUUCUGUGCCCUUUGCUGUAGCUACACUUCAGAUUAAAGUAGGAGAAAGAAUGUGCUGAGUGUUUUCCUCCCUUUGCCUCUACCUGGCCCUCAUCCCAACCAACAGAGGAUUGAGCAUCA
B4: chr9:86945015:86945116:-|3pUTR|ENSG00000180447|msi1|FALSE|unique (ssRNA)
RNA: GGGAGUUCUACAGUCCGACGAUCUUGGUUUUGGAUAAGUUUGAGCCCUUGACCUUAAUUUCAUUGCUACCACUCUGAUCUCUUAGCACAUUUCUUAGGAUUAAGGGUCCAAAAAUGCUGAUCUAAGGGGUUGCCAUGGUGUUGCAACAGAGGAUUGAGCAUCA
B5: chr5:172042892:172042993:-|3pUTR|ENSG00000072786|msi1|total|mutant (ssRNA)
RNA: GGGAGUUCUACAGUCCGACGAUCGAUUCUCCCGCUUCAACCUUGAGCCGCUGGGACGACAGAUACAUGCUACUGCACCCAGCCCGGUUAAGGUUCUGUAUACUCUGUCUUUCUAAAGCAAUUCCCUGGAAAUUUUCUCAACAUCAACAGAGGAUUGAGCAUCA
B6: chr9:69711526:69711627:-|3pUTR|ENSG00000188647|unk|FALSE|unique (ssRNA)
RNA: GGGAGUUCUACAGUCCGACGAUCGAACUGCUGUAGUCUUCUGCAAUCAGUCUCUGUAUUGGUAUAUCCAGUACUAUCGGGUUUAGGUUCUUUUUAUUUUUCCUUAAAUCUUACUUGUUUCUAGCGUCUUAAGAGUGGUAAUGGCAACAGAGGAUUGAGCAUCA
B7: chr22:49888080:49888186:+|3pUTR|ENSG00000100426|unk|FALSE|unique (ssRNA)
RNA: GGGAGUUCUACAGUCCGACGAUCUGGCUUAUUAACAGGGAAGAAGCUUGUUAUAUUCCAGUUGUAAGAAUAGCCUUAGUGUUUAGAUUUUUUUAUGAUAGGGAAGAUGCGGCCAUCACUGGGAUAUUUUCAAAUCCCAAGGACCAACAGAGGAUUGAGCAUCA
B8: chr19:35555165:35555334:-|CDS|ENSG00000105675|control|control|control (ssRNA)
RNA: GGGAGUUCUACAGUCCGACGAUCGGCCGUCACGGGGGAUGGUGUGAAUGACUCCCCAGCUCUGAAGAAGGCAGACAUCGGAGUAGCCAUGGGCAUCGCUGGCUCAGAUGCUGCCAAAAAUGCAGCUGACAUGAUCCUGCUGGACAACAGAGGAUUGAGCAUCA
B9: chr7:39987650:39987751:+|CDS|ENSG00000065883|unk|total|mutant (ssRNA)
RNA: GGGAGUUCUACAGUCCGACGAUCUCCCGGCAUUCAAGAUCUCGCCGCAGGCACAGAUUGUCCCGAUCCAGAAGUCGUCAUUCCCGUAUUUCUCCCCGCACACUAACUCUGAAGAGCCGCCUGGCAGCUGAAUUGAACAAGAAUCAACAGAGGAUUGAGCAUCA
B10: chrX:129805617:129805718:-|3pUTR|ENSG00000188706|msi1|total|mutant (ssRNA)
RNA: GGGAGUUCUACAGUCCGACGAUCUCUUUUCCCAUCCGAUAUAUGUAAGCCGUUGCCGCCGAGAUAAUAAUUGACAUUUCUCGCCGACUACCCAGAAACUUUUUUAAUACCUGUGCCAUUCUCAAUAAGAAUUUAUGAGAUGCCCAACAGAGGAUUGAGCAUCA
B11: chr12:68839811:68839877:+|CDS_3pUTR|ENSG00000135679|msi1_unk|FALSE|overlapping (ssRNA)
RNA: GGGAGUUCUACAGUCCGACGAUCAUAAGCCCUGCCCAGUAUGUAGACAACCAAUUCAAAUGAUUGUGCUAACUUAUUUCCCCUAGUUGACCUGUCUAUAAGAGAAUUAUAUAUUUCUAACUAUAUAACCCUAGGAAUUUAGACCAACAGAGGAUUGAGCAUCA
B12: chr7:158734047:158734148:-|3pUTR|ENSG00000117868|msi1_unk|FALSE|overlapping (ssRNA)
RNA: GGGAGUUCUACAGUCCGACGAUCCUACCCGGAACACACCCUCUCACAGACGUACCAAUGUUAUUUUUAUAAUUUCAUGGAUUUAGUUAUACAUACCUUAAUAGUUUUAUAAAAUUGUUGACAUUUCAGGCAAAUUUGGCCAAUCAACAGAGGAUUGAGCAUCA
B13: chr1:6224442:6224573:-|3pUTR|ENSG00000116237|msi1_unk|FALSE|overlapping (ssRNA)
RNA: GGGAGUUCUACAGUCCGACGAUCCUAUACAAUUUUAAAAAUACUUCCUCAUAGGAUGCUUUGGCCCUUCAUCUAUUUAAUCAUAGCUACAUACCUAUUUUUUAUAAGUAGCAGUACACAUUCAAAGGGGUAUUCCUAGCUCAACAACAGAGGAUUGAGCAUCA
B14: chr21:25881503:25881610:-|3pUTR|ENSG00000142192|msi1_unk|FALSE|overlapping (ssRNA)
RNA: GGGAGUUCUACAGUCCGACGAUCACAAACCCGUUUUAUGAUUUACUCAUUAUCGCCUUUUGACAGCUGUGCUGUAACACAAGUAGAUGCCUGAACUUGAAUUAAUCCACACAUCAGUAAUGUAUUCUAUCUCUCUUUACAUUUCAACAGAGGAUUGAGCAUCA
B15: chr19:9526975:9527076:-|3pUTR|ENSG00000130818|unk|total|mutant (ssRNA)
RNA: GGGAGUUCUACAGUCCGACGAUCCCUCUCAGACCUUCCAUCAUUACUAUAUUUCACUUUUAUGCCUAUAAACACACACAAAUCCGCAUAUGUAAUCUAAUACAUUGCCGCUAUUUUUCAGAAGUUAUCAGAUCAAUUAAGUAUCAACAGAGGAUUGAGCAUCA
B16: chr7:158734047:158734148:-|3pUTR|ENSG00000117868|msi1_unk|total|mutant (ssRNA)
RNA: B12 RNA with U83C, A84C, U101C, A102C
B17: chr11:69653362:69653473:+|3pUTR|ENSG00000110092|msi1_unk|FALSE|overlapping (ssRNA)
RNA: GGGAGUUCUACAGUCCGACGAUCACUGCCAUGUACUAGUUUUAGUUUUCUCUUAGAACAUUGUAUUACAGAUGCCUUUUUUGUAGUUUUUUUUUUUUUUAUGUGAUCAAUUUUGACUUAAUGUGAUUACUGCUCUAUUCCAAACAACAGAGGAUUGAGCAUCA
B18: chr2:165880514:165880799:-|CDS|ENSG00000123607|control|control|control (ssRNA)
RNA: GGGAGUUCUACAGUCCGACGAUCGAUGGCAUGGAAAUAUAGCAAUCGGACAAAUCCGGCAGUAGGUGAGUUUGGCAAUCACCUAGAUUUUUCACAGAAAAAUUAUGUUGUAUUUAUUAAUUUUCAUUUAAAUGCAUUUGAUUUCAACAGAGGAUUGAGCAUCA
B19: chr1:6224442:6224573:-|3pUTR|ENSG00000116237|msi1_unk|total|mutant (ssRNA)
RNA: B13 RNA with U51C, A52C, U83C, A84C, U108C, A109C, U136C, A137C
B20: chrX:129805617:129805718:-|3pUTR|ENSG00000188706|msi1|FALSE|unique (ssRNA)
RNA: B10 RNA with C35U, C36A, C49U, C50A, C55U, C56A, C58U, C59A, C83U, C84A
B21: chr11:69653362:69653473:+|3pUTR|ENSG00000110092|msi1_unk|total|mutant (ssRNA)
RNA: B17 RNA with U36C, A37C, U42C, A43C, U53C, A54C, U83C, A84C
B22: chr2:205797254:205797461:+|3pUTR|ENSG00000118257|msi1|total|mutant (ssRNA)
RNA: GGGAGUUCUACAGUCCGACGAUCUCACCCUCCCAUGAUGCGCAGUGUUCAGAAAGCUGGUAAGUCCCCGGGAUUUCCAGAAGCCGCCUGCAGAAGAAGGUAAGUUUGAAAGCCACUCCAGGGGUCCUGAUGCUGUCAUGCUCACAACAGAGGAUUGAGCAUCA

The target in the experiment is MSI1 full-length (mouse, UniProt Q61474 1-362). The experiment in a line: nsRBNS (natural sequence RNA bind-n-seq); RBNS binding buffer (assumed for nsRBNS): 25 mM Tris pH 7.5, 150 mM KCl, 3 mM MgCl2, 0.01% Triton X-100, 500 ug/ml BSA, 20 U/ml SUPERase-In, 4 C; UNK is unkempt and MSI1 is Musashi-1; names of the RNAs are library labels; protein concentration not given here; high values mean tight binding.
Sequence of MSI1 full-length (Q61474 whole entry): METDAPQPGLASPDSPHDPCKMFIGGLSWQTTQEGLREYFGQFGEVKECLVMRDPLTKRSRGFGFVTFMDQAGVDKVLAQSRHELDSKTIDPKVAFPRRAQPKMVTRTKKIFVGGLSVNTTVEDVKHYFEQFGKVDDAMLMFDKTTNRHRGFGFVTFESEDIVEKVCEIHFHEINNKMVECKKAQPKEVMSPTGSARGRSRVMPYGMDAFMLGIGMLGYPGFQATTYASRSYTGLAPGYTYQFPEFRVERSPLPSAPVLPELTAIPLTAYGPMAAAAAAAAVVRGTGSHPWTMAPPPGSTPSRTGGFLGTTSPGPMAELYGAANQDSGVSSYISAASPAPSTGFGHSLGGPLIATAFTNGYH
In turn, B1 displayed a binding signal of 4.56 enrichment R.
As for B2, the figure is 0.728 enrichment R.
In the case of B3, the binding signal was found to be 0.649 enrichment R.
In turn, B4 registered a binding signal of 0.273 enrichment R.
As for B5, the figure is 0.391 enrichment R.
The molecule B6 yielded a binding signal of 3.44 enrichment R.
To B7 belongs 11.3 enrichment R; to B8, 0.465 enrichment R.
Regarding B9, the binding signal worked out at 0.458 enrichment R.
For B10, the binding signal worked out at 0.608 enrichment R.
To B11 belongs 3.21 enrichment R; to B12, 20.8 enrichment R; to B13, 7.66 enrichment R.
To B14 belongs 0.949 enrichment R.
To B15 belongs 9.57 enrichment R.
In turn, B16 came in with a binding signal of 0.582 enrichment R.
To B17 belongs 32.9 enrichment R; to B18, 0.379 enrichment R.
For the molecule B19, the binding signal was determined as 18.3 enrichment R.
For the molecule B20, the binding signal is 71.9 enrichment R.
To B21 belongs 1.65 enrichment R; to B22, 0.483 enrichment R.
